Experimental data from ChEMBL document CHEMBL3988442, “University of Dundee, Small-Polar-MMV Screening Library” (2021).
For some assays here: Measured potencies and affinities stand elsewhere.

Experiments:
Parameters in all cases: scale not given: direction of the effect not stated beside the values
[1] = target: Protein translocase subunit SecA (Escherichia coli (strain K12)) (UniProt P10408); experiment: Assay to Identify E. coli SecA ATPase Inhibitors; format: functional; settings: 30 µM
[2] = target: T1, Ubiquitin-activating enzyme e1, putative (Leishmania donovani (strain BPK282A1)) (UniProt E9BSI1); experiment: Leishmania donovani Ubiquitin Activating Enzyme (LdE1); format: functional; settings: 30 µM
T1 sequence (whole entry): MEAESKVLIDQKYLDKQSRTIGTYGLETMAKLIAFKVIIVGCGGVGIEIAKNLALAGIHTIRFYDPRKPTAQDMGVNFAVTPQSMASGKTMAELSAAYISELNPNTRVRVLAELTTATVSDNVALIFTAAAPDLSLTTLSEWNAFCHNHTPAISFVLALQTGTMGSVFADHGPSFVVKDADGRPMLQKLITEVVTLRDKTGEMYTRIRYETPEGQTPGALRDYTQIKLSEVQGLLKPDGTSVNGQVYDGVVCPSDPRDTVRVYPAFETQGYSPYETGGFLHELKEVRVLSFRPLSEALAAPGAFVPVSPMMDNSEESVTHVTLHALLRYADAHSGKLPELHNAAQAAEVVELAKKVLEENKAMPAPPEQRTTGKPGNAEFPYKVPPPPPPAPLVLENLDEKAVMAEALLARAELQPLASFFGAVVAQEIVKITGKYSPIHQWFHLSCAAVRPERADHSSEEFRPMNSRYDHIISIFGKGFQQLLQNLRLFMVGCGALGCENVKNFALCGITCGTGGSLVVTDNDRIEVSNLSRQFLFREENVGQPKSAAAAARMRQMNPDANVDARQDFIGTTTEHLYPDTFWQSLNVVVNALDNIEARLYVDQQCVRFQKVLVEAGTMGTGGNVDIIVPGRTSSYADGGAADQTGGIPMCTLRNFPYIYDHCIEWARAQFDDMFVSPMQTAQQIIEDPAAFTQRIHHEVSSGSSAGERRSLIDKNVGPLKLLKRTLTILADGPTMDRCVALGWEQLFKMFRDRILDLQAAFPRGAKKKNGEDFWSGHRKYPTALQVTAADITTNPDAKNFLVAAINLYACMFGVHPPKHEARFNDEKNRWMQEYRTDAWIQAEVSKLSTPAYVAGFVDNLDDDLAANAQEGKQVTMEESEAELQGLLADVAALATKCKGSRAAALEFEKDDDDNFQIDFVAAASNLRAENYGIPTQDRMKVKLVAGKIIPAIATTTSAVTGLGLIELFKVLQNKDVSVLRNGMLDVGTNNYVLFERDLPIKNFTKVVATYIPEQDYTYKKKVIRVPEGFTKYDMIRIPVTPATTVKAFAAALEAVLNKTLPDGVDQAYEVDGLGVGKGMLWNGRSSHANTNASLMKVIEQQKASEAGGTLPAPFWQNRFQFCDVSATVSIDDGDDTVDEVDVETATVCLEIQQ

[3] = target: AMP-activated protein kinase, AMPK (Homo sapiens) (UniProt P54646+O43741+P54619+Q9UGJ0+Q9Y478+Q13131+Q9UGI9); experiment: AMP-dependent Kinase enzyme assay. An in vitro enzyme assay that detects ADP turnover that is directly proportional to AMPK activity. This uses naive AMPK that is activated during the assay with MK-8722; format: functional; settings: 30 µM
[4] = target: Sialic acid-binding Ig-like lectin 9 (Homo sapiens) (UniProt Q9Y336); experiment: Hs-Siglec9 ALPHAscreen SOP 20170721; settings: 10 µM
Sialic acid-binding Ig-like lectin 9 (Homo sapiens), sequence (Q9Y336 whole entry): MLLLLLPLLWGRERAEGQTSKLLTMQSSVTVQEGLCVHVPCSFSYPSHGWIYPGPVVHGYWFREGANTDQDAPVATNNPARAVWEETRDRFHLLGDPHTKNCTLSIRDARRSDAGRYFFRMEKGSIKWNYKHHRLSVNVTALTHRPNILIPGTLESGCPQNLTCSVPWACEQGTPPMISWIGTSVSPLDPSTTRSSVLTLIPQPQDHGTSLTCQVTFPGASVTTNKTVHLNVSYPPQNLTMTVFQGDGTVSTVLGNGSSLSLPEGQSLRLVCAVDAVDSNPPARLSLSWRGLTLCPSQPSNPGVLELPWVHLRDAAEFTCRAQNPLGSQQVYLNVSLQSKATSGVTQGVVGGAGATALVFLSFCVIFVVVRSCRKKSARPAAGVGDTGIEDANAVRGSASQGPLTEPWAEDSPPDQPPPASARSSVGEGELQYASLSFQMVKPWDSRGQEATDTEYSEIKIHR

Trypanosoma cruzi = experiment: Trypanosoma cruzi phosphomannomutase and mannose-1-phosphate guanylyltransferase assay; format: functional; settings: 10 µM
[5] = target: T2, Arginase-2, mitochondrial (Homo sapiens) (UniProt P78540); experiment: in vitro enzyme assay to detect the production of urea directly proportional to the activity of Arginase II; format: functional; settings: 33.3 µM; also: in the data most compounds retested in dose-response had high values
T2 sequence (whole entry): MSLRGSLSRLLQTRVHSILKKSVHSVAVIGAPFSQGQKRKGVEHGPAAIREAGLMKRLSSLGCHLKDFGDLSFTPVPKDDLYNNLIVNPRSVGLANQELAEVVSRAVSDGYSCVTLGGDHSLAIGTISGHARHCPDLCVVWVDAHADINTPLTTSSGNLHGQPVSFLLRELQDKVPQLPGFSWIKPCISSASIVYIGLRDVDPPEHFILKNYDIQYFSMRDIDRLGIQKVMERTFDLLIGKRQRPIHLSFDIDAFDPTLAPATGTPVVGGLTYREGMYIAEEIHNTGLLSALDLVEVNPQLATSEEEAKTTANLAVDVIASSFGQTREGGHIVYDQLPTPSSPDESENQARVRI

[6] = target: T3, Proteasome subunit beta (Trypanosoma cruzi) (UniProt O96673); experiment: Trypanosoma cruzi proteasome chymotrypsin-like activity (TcProtChymo) assay.; also: in the data most compounds retested in dose-response had high values; format: functional; settings: 9.37 µM
T3 sequence (whole entry): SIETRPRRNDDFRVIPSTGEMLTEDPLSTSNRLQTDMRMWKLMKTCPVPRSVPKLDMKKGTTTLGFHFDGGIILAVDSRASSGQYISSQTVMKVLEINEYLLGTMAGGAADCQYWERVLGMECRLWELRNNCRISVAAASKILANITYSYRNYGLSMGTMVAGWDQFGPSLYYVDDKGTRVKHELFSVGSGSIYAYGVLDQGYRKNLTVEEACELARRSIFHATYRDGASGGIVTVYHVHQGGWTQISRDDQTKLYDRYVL

Homo sapiens = species: Homo sapiens; experiment: To identify inhibition of the IFN signalling (Jak-Stat) pathway via expression of an eGFP reporter gene under the control of an IFN-stimulated response element (ISRE) containing MxA promoter.; format: functional; settings: 30 µM
[7] = target: T4, Tyrosyl-tRNA synthetase, putative (Trypanosoma cruzi (strain CL Brener)) (UniProt Q4DSP6); experiment: Trypanosoma cruzi tyrosyl tRNA synthetase (TcYRS) _High Tyrosine SOP; format: functional; settings: 30 µM; also: in the data most compounds retested in dose-response had high values
T4 sequence (whole entry): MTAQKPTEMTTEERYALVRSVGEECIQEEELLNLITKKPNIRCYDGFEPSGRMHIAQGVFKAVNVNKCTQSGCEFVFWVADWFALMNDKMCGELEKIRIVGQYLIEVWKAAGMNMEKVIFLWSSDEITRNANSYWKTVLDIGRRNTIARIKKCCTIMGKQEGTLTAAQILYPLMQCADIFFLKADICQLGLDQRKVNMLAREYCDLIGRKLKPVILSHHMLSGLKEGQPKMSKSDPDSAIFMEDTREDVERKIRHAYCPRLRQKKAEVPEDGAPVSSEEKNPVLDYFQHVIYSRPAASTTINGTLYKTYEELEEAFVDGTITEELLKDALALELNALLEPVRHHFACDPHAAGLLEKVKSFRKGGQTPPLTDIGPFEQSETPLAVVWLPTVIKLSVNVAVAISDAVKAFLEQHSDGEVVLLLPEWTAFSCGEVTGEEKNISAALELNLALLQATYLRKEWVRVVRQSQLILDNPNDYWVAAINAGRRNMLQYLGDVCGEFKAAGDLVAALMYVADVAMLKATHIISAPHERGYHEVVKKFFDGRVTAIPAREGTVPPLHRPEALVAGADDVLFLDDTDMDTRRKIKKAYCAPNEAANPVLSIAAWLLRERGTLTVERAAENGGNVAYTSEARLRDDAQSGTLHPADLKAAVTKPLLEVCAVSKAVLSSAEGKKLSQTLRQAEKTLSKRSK

[8] = target: T4, Tyrosyl-tRNA synthetase, putative (Trypanosoma cruzi (strain CL Brener)); experiment: Trypanosoma cruzi tyrosyl tRNA synthetase (TcYRS) SOP; format: functional; settings: 30 µM
[9] = target: Chromo domain-containing protein 1 (Saccharomyces cerevisiae (strain ATCC 204508 / S288c) (Baker's yeast)) (UniProt P32657); experiment: ScCHD-1 Enzyme Inhibition Assay; format: functional; settings: 30 µM; also: in the data most compounds retested in dose-response had high values
Chromo domain-containing protein 1 (Saccharomyces cerevisiae (strain ATCC 204508 / S288c) (Baker's yeast)), sequence (P32657 whole entry, the tested form may be a part): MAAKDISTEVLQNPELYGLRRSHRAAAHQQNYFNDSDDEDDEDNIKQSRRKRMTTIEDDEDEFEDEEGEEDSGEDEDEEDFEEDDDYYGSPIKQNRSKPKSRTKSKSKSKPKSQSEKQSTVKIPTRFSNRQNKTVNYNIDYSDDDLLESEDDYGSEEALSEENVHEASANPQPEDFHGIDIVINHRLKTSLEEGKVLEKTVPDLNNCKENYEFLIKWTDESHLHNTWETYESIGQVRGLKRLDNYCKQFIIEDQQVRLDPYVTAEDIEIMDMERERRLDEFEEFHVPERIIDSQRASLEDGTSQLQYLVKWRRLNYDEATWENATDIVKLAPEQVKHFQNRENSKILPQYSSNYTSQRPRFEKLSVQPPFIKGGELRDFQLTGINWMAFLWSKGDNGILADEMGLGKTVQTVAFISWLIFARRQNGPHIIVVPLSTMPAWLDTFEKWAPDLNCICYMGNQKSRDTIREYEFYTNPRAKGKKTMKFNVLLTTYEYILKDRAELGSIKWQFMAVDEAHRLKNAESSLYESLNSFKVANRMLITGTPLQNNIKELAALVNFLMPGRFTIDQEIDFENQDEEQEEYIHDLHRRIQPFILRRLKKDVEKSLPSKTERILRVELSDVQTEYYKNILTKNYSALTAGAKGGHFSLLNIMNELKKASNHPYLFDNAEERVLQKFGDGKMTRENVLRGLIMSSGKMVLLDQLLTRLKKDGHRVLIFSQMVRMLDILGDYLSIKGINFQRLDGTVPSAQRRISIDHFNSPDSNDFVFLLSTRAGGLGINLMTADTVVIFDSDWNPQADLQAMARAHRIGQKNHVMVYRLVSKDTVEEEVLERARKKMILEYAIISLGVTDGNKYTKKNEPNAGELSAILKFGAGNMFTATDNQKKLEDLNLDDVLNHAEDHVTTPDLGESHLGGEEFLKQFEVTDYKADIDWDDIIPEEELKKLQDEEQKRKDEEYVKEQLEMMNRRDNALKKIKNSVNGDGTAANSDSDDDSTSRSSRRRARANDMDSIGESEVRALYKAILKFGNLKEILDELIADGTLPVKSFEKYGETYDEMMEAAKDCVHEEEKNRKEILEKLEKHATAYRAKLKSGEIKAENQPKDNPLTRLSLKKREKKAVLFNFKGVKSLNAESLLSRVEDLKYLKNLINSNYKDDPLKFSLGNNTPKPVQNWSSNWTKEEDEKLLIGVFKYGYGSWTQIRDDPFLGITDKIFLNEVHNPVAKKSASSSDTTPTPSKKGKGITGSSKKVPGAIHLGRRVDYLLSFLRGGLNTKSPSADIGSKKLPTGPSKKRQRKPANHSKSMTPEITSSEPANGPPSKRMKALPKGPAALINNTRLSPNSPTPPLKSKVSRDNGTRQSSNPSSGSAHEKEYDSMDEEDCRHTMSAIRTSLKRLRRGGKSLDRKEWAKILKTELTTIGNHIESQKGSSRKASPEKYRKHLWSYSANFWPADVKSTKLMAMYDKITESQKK

Protein translocase subunit SecA (Escherichia coli (strain K12)), sequence (P10408 whole entry): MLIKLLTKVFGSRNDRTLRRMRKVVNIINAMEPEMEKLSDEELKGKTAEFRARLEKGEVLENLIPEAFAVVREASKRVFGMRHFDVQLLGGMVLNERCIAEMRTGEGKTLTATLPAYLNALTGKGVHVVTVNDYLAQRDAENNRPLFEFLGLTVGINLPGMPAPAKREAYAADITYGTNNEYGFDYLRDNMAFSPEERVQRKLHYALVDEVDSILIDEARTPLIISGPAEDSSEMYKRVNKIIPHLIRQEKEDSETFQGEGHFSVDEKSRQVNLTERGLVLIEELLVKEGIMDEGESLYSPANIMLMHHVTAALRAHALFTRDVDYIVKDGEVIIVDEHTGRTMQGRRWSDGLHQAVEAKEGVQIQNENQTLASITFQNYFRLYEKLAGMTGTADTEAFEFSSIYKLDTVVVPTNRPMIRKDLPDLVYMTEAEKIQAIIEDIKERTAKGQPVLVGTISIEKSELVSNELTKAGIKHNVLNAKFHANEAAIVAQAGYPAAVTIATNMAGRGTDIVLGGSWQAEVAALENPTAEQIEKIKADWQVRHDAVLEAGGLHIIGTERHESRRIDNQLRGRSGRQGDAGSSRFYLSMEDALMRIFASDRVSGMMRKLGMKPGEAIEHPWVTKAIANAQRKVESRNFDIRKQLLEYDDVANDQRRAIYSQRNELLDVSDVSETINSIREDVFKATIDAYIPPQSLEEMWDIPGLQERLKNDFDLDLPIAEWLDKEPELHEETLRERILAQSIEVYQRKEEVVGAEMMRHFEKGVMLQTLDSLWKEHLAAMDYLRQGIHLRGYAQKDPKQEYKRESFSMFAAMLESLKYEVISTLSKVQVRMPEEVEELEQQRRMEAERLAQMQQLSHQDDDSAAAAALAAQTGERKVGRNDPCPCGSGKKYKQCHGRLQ

Row | Structure (SMILES) | Percent Effect [1] | Percent Effect [2] | Percent Effect [3] | Percent Effect [4] | Percent Effect (Trypanosoma cruzi) | Percent Effect [5] | Percent Effect [6] | Percent Effect (Homo sapiens) | Percent Effect [7] | Percent Effect [8] | Percent Effect [9]
1 | CCNC(=O)c1cnc(Cc2ccc(F)cc2)s1 | -3.2% | -2.67% | 3.74% | 1.03% | -1.27% | 4.17% | 8.72% | 14.1% | 3.83% | 8.64% | -2.95%
2 | Cc1ccc(CN(C)C(=O)CN2CCCC2Cn2cccn2)o1 (stereo unspecified) | 0.121% | 2.7% | -3.95% | 12.4% | 5.99% | 0% | 1.9% | -5.92% | 2.65% | 7.32% | -4.66%
3 | Cn1ccc(NC(=O)Cc2cccc(F)c2)n1 | -2.82% | 5.41% | 2.46% | -6.52% | 3.71% | -3.33% | 12.3% | 15% | 12.9% | 13.4% | 113%
4 | CC(C)c1ncc(CN2CCCC(CO)C2)cn1 (stereo unspecified) | -1.56% | 1.35% | 11.1% | 9.9% | -6.32% | 1.16% | 3.59% | -1.15% | 1.07% | 1.3% | -0.548%
5 | CCN(Cc1ccccc1)C(=O)CN1CCCC(Cn2cncn2)C1 (stereo unspecified) | -8.07% | 21.1% | -3.72% | 18.3% | 3.64% | 2.16% | 8.38% | -4.88% | -4.43% | 23.5% | -6.71%
6 | CCOCC(=O)N1C[C@@H](O)[C@H](N(C)Cc2ccc(OC)cc2)C1 | -3.53% | 4.05% | 6.78% | 3.17% | -1.19% | 0.232% | 9.05% | 6.37% | 5.38% | 9.09% | -14.5%
7 | CC(C)c1nnc(NC(=O)NCc2ccc(CO)c(F)c2)s1 | -5.17% | 11.4% | -2.17% | -0.945% | -1.95% | 3.66% | 11.8% | 26.1% | -5.21% | -2.53% | -11.2%
8 | COCC(=O)N(C)Cc1ccc(Cl)c(Cl)c1 | -4.08% | -2.63% | 8.5% | 7.96% | -3.21% | -5.92% | 21.2% | 10.7% | 0% | 2.6% | -8.73%
9 | Cc1nc(CN2CCCC(NCc3ccsc3)C2)no1 (stereo unspecified) | 1.07% | 18.2% | -3.38% | -6.19% | -7.3% | 4.63% | 16.1% | 20.4% | 4.85% | 12.2% | -8.54%
10 | CCc1nc(CN(C(C)=O)C2CCN(Cc3cnc(C)cn3)C2)no1 (stereo unspecified) | -1.41% | 22.8% | -8.69% | -10.4% | -3.31% | 4.18% | 5.16% | 27.4% | 4.43% | 13.9% | -6.99%
11 | COc1ccc(-c2noc(CN3CCOCC3C)n2)cc1OC (stereo unspecified) | -2.2% | 18.9% | -11.1% | 15.8% | 0.0943% | -6.81% | 8.83% | 28.9% | 5.42% | 16.1% | -11%
12 | COCCN1CCN(Cc2noc(C3CC3)n2)CC1C (stereo unspecified) | 0.0669% | 22.8% | -4.5% | -13.4% | -3.87% | 1.14% | 10.7% | -0.744% | 1.48% | 11.4% | -3.63%
13 | N#Cc1cn(C2CC2)c(=O)n(CC(O)c2ccccc2F)c1=O (stereo unspecified) | -3.42% | 21.1% | -2.46% | 7.51% | 6.58% | -1.15% | 10.7% | 0.878% | 6.37% | 19.5% | -13.4%
14 | CN(C)S(=O)(=O)c1ccc(CN2CCCC2c2ccc[nH]2)o1 (stereo unspecified) | -6.1% | -13.2% | -1.76% | -2.17% | -2.52% | -0.719% | -2.79% | -1.99% | 4.43% | -6.17% | 5.79%
15 | CCOC1CCCN(C(=O)NCCc2ccn(-c3ccccc3)n2)C1 (stereo unspecified) | -2.03% | 20.8% | -1.06% | -7.16% | -0.49% | -2.74% | 12.1% | 0.938% | 5.71% | 18.8% | -17.1%
16 | CCN1CCN(CC(O)c2ccc(OC(F)(F)F)cc2)CC1 (stereo unspecified) | -9.59% | 16.2% | -17.6% | 27.4% | 9.34% | -19.6% | 9.73% | 0.571% | 6.4% | 18.5% | -20.3%
